Source: the supplement of paper PMC10849652
About 8,800 targets were measured; listed, in parts, are those with a hit and a random draw of the rest. About 0.5% of all pairs of compound and target were hits.

Tests used:
Assay in all cases: log2 fold change, soluble protein after heating vs DMSO (PISA); higher = thermal stabilisation; K562 lysate, 10 uM; active = over 0.2 and 3.5 SD of the protein, either way, in both replicates (recomputed)
[1] = compound: C1=CC=C(C=C1)[C@H](COC2=CC3=C(C=C2)NC(=O)N3)NC(=O)C4=CC=CN(C4=O)CC5=CC(=C(C=C5)F)F
How it was run: (§1)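 A 30 min treatment with 10 μM compound was applied to crude K562 extract at 1 mg/mL protein in PBS pH 7.4 with 1 mM MgCl2. Heating for 3 min spanned 48°C-58°C, after which aliquots were pooled, adjusted to 0.5% NP-40 at 4°C and spun at 21,000xg for 90 min. TMTpro 16plex LC-MS/MS of the supernatant, with channel sums equalised, gave values recorded as log-two fold change in thermal stability against solvent controls, from duplicates.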

[2] = compound: CC1=C(SC2=C1C(=N[C@H](C3=NN=C(N32)C)CC(=O)N)C4=CC=C(C=C4)Cl)C
How it was run: as §1

[3] = compound: CC1=C2C(=CC=C1)N=C(N(C2=O)C3=CC=CC=C3C)CN4C=NC5=C(N=CN=C54)N
How it was run: as §1

[4] = compound: Cc1sc2c(c1C)C(c1ccc(Cl)cc1)=N[C@@H](CC(=O)OC(C)(C)C)c1nnc(C)n1-2
How it was run: as §1

[5] = compound: c1ccc([C@@H]2C[C@H]2NC2CCNCC2)cc1
How it was run: as §1

Measured: log2 fold change

NAA35 (UniProt Q5VZE5)
Chain of UniProt Q5VZE5 (Q5VZE5 whole entry, looked up): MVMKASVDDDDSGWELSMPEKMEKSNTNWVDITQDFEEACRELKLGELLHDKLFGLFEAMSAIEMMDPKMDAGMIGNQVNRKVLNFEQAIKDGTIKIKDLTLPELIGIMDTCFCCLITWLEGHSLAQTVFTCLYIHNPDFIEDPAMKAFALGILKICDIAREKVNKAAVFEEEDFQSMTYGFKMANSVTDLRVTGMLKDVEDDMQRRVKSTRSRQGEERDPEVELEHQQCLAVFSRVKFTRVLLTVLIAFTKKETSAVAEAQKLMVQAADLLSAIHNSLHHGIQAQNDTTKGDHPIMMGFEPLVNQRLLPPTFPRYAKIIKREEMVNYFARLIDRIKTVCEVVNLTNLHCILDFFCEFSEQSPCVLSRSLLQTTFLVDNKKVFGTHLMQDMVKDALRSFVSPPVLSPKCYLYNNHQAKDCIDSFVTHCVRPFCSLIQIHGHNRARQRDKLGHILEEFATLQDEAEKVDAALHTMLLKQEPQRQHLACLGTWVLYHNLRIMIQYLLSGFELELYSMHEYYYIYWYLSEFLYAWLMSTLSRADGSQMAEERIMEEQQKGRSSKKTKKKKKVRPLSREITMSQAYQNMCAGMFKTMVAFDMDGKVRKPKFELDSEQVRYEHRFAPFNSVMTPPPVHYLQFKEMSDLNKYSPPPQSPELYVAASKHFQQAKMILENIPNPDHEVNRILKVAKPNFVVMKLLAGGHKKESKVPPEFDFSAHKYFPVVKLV
inactive: [1] 0.004 | [2] 0.066 | [3] -0.023 | [4] -0.002 | [5] 0.086

MYH6 (UniProt P13533)
inactive: [1] -0.552 | [2] 0.239

NCK1 (UniProt P16333)
inactive: [1] 0.018 | [2] 0 | [3] 0.022 | [4] 0.003 | [5] 0.049

NUP205 (UniProt Q92621)
Chain of UniProt Q92621 (Q92621 whole entry, looked up): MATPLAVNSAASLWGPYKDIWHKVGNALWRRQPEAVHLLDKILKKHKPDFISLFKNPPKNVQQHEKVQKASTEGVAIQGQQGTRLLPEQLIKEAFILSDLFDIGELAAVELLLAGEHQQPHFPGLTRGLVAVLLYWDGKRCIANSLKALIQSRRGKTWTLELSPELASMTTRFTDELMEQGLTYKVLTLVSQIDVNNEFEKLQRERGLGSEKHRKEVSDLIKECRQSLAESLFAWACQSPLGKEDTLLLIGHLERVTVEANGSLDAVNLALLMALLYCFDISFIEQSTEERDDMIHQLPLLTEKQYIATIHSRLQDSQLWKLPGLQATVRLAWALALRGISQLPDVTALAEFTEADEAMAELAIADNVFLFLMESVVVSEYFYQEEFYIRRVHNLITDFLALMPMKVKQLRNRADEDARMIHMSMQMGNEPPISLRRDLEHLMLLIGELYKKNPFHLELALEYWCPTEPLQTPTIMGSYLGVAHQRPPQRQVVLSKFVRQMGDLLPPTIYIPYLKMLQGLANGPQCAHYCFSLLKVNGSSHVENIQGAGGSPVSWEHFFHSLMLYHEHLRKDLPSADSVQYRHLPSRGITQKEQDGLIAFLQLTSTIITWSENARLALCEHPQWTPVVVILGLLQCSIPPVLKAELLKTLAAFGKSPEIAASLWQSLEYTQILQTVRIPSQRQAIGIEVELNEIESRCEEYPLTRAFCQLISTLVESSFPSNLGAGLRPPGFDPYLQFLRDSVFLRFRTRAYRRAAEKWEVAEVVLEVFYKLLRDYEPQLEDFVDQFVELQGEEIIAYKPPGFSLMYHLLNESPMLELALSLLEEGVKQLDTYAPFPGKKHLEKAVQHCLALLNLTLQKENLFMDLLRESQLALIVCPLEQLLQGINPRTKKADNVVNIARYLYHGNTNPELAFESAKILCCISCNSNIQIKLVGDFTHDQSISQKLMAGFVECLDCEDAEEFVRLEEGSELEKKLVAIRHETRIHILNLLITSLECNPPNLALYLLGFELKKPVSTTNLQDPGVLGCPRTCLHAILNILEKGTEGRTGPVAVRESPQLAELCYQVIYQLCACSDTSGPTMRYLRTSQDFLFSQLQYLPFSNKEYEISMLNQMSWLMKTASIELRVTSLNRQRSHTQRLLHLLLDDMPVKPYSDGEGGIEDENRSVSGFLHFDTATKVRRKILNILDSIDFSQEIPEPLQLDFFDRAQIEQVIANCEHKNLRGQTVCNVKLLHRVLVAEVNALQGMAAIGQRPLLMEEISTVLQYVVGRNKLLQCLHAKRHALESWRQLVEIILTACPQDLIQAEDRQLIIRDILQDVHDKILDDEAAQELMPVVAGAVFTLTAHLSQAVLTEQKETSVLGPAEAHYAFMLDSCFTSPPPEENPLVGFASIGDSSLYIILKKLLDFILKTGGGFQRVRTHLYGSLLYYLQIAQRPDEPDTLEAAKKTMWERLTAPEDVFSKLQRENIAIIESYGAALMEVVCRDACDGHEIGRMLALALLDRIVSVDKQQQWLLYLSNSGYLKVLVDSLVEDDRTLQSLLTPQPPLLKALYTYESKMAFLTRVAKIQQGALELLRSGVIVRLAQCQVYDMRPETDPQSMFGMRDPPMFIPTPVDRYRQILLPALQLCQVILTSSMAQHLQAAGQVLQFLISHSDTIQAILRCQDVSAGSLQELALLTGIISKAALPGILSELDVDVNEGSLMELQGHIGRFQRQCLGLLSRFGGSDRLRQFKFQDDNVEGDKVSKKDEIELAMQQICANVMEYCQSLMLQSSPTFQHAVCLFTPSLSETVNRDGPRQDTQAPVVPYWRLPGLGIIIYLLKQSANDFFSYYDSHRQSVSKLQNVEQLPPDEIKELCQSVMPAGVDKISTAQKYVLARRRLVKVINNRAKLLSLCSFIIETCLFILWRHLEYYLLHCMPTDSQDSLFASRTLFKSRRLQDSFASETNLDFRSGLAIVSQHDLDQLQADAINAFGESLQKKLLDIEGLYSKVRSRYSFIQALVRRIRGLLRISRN
inactive: [1] -0.042 | [2] -0.019 | [3] 0.045 | [4] 0.006 | [5] -0.001

NUMBL (UniProt Q9Y6R0)
Chain of UniProt Q9Y6R0 (Q9Y6R0 whole entry, looked up): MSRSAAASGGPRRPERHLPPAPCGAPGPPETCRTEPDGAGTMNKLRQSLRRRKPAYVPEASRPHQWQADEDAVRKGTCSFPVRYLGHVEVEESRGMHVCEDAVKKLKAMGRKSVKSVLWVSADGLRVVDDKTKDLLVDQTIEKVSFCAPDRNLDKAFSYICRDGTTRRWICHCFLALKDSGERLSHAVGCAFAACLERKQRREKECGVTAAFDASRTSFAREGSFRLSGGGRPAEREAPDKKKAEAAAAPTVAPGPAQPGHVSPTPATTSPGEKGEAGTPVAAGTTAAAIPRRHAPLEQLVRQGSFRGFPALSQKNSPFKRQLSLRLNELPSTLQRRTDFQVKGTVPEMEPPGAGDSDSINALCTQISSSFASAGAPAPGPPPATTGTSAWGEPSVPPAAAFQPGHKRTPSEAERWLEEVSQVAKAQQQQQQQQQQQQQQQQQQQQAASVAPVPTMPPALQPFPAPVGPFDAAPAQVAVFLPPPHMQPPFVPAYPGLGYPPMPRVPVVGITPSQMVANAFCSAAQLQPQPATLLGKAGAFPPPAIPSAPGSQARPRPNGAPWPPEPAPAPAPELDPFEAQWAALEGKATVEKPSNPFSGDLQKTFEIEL
inactive: [1] -0.047 | [2] 0.038 | [3] 0.039 | [4] -0.096 | [5] -0.012

NGLY1 (UniProt Q96IV0)
inactive: [1] -0.011 | [2] 0.002 | [3] 0.016 | [4] -0.018 | [5] -0.07

MRPS31 (UniProt Q92665)
inactive: [1] -0.019 | [2] -0.048 | [3] 0.046 | [4] 0.014 | [5] 0.014

NCAPD3 (UniProt P42695)
Chain of UniProt P42695 (P42695 whole entry, looked up): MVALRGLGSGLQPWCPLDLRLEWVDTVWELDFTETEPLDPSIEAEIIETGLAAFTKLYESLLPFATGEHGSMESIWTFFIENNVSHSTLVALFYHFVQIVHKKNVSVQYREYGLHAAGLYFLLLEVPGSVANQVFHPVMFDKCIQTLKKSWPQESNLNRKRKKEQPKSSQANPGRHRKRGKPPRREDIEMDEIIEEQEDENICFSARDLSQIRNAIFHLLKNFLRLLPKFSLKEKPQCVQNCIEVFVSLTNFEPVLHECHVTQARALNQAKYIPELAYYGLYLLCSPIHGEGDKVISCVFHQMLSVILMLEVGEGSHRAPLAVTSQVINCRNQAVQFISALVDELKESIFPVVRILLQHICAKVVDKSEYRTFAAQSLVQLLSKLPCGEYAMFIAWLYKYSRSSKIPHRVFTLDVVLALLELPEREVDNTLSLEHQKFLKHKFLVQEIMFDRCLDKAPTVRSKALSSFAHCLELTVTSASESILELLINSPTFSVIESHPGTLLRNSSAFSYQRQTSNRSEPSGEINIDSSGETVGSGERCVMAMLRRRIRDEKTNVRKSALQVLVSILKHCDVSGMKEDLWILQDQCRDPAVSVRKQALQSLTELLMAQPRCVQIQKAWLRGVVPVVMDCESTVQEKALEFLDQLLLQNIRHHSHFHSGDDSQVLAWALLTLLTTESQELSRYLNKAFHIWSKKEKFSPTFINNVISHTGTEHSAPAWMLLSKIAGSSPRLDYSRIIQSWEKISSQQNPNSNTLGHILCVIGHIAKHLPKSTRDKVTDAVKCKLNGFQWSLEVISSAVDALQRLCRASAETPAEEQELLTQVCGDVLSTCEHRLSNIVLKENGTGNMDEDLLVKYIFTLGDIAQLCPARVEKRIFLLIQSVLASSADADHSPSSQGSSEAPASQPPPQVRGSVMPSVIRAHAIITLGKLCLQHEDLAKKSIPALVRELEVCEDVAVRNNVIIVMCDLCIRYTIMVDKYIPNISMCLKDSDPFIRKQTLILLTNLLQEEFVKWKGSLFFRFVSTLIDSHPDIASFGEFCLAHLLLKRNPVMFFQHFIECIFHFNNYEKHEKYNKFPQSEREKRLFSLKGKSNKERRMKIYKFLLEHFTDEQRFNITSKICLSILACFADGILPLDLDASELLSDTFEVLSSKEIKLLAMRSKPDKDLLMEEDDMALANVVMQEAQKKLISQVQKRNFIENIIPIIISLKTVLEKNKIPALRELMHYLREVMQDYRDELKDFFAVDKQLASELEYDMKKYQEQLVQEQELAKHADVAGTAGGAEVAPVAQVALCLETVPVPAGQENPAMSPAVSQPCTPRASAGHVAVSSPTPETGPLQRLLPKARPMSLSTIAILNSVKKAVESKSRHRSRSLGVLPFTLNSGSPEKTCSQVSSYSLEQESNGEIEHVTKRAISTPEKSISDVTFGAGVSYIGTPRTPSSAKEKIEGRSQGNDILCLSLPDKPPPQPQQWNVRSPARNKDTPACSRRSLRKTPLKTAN
inactive: [1] 0.028 | [2] -0.007 | [3] 0.046 | [4] -0.005 | [5] 0.016

NNMT (UniProt P40261)
Chain of UniProt P40261 (P40261 whole entry, looked up): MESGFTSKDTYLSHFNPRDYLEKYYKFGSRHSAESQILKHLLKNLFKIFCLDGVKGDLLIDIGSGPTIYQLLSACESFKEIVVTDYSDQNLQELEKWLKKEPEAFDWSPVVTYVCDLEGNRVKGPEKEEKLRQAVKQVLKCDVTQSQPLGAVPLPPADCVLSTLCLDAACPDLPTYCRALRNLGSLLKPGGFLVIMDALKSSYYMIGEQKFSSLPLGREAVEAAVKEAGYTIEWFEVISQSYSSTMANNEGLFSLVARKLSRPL
inactive: [1] 0.003 | [2] 0.05 | [3] 0.027 | [4] -0.011 | [5] -0.027

NFAT5 isoform 4 (UniProt O94916)
inactive: [1] -0.208 | [2] 0.11
